The record followed here is PubChem BioAssay (Tox21).

Inconclusive results are not listed. A call without a number means that no potency is given here. The source made the active and inactive calls. Calls come from the whole dose curve; as a rule, active = well fitted cell-killing curve with a large enough effect in the repeat runs; inconclusive = weak or mixed curves, or effect the other way; inactive = flat fitted curve, though single readings scatter.

This assay in a line: qHTS assay to identify small molecule antagonists of the androgen receptor (AR) signaling pathway using the MDA cell line - cell viability counter screen (AID 743041; note: nearly all actives have a fitted effect of over 45% in size). The conditions noted are these: MDA-kb2 viability, CellTiter-Fluor, 16 h, cells co-treated with R1881 androgen agonist; series mostly up to 70.3 µM. An excerpt:
National Center for Advancing Translational Sciences [NCATS]
NIH Chemical Genomics Center [NCGC]
U.S. Environmental Protection Agency [EPA]
National Institutes of Environmental Health Sciences [NIEHS]
National Toxicology Program [NTP]
U.S. Food and Drug Administration [FDA]
Androgen receptor (AR), a nuclear hormone receptor, plays a critical role in AR-dependent prostate cancer and other androgen related diseases. Endocrine disrupting chemicals (EDCs) and their interactions with steroid hormone receptors like AR may cause disruption of normal endocrine function as well as interfere with metabolic homeostasis, reproduction, developmental and behavioral functions. To identify the compounds that inhibit AR signaling, MDA-kb2 AR-luc cell line (from ATCC, deposited by Wilson et al.) was used to screen the Tox21 10K compound library. MDA-kb2 AR-luc cell line is human breast carcinoma cell line that was stably transfected with a luciferase reporter gene under control of the MMTV promoter containing response elements for both androgen receptor (AR) and glucocorticoid receptor (GR). The cytotoxicity of the Tox21 compound library against the MDA-kb2 AR-luc cell line was tested in parallel by measuring the cell viability using CellTiter-Fluor assay (Promega, Madison, WI) in the same wells.
Tox21 Assay Protocol Summary:
MDA-kb2 AR-luc cells were dispensed at 3,000 cells/4 uL/well of culture medium into white wall/solid-bottom 1536-well plates using a Multidrop Combi (ThermoFisher Scientific, Waltham, MA) dispenser. After the assay plates were incubated at a 37C and 0% CO2 for 5 hr, 23 nL of compounds dissolved in DMSO, positive controls or DMSO only was transferred to the assay plate by a Pintool station (Kalypsys, San Diego, CA), followed by addition of 1 uL of agonist (R1881) in culture medium using a Bioraptr Flying Reagent Dispenser (FRD) workstation (Beckman Coulter, Indianapolis, IN, USA). The plates were incubated at a 37C and 0% CO2 for 16 h. After 15.5 h incubation, 1uL of CellTiter-Fluor reagent (Promega) was added using a Bioraptr FRD to each plate for measuring cytotoxicity. The fluorescence intensity was quantified on a ViewLux plate reader (PerkinElmer, Shelton, CT) following 30 min incubation at 37C and 0% CO2.
As to `C[C@]12CC[C@@H]3c4ccc(O)cc4C[C@@H](CCCCCCCCCS(=O)CCCC(F)(F)C(F)(F)F)[C@H]3[C@@H]1CC[C@@H]2O` (stereo not given in full), the Potency result was “inactive”.

On to `Cc1cccc2ccccc12`, for which the Potency entry was “inactive”.

As to `CCCCCCCC(=O)OCC(O)CO` (stereo not given), the Potency result was “inactive”.

As for `CCN1CCCC1=O`, the Potency entry is “inactive”.

Take `CC1(C)O[C@@H]2[C@@H](CO[C@@]3(COS(N)(=O)=O)OC(C)(C)O[C@@H]23)O1`: the Potency entry was “inactive”.

With `C=C(C)C(N)=O`, the Potency entry is “inactive”.

For `N[C@@H](Cc1c[nH]c2ccccc12)C(=O)O`, the Potency result was “inactive”.

In the case of `CCCCCCCCOc1ccc(C(=O)c2ccccc2)c(O)c1`, the Potency entry was “inactive”.

Take `Oc1cccc(O)c1`: the Potency entry was “inactive”.

In the case of `C[C@]12C=CC(=O)C=C1CC[C@@H]1[C@@H]2C(=O)C[C@@]2(C)[C@H]1CC[C@]2(O)C(=O)CO`, the Potency entry was “inactive”.

`CC1=C(/C=C/C(C)=C/C=C/C(C)=C/C(=O)O)C(C)(C)CCC1`: the Potency entry is “inactive”.

As to `CC(C)=CCC/C(C)=C/CO`, the Potency result is “inactive”.

Turning to `Cn1cnc2c1c(=O)[nH]c(=O)n2C`, the Potency entry was “inactive”.

`COc1ccc(O)cc1`: the Potency result is “inactive”.

With `NC(=O)c1ccc([N+](=O)[O-])cc1Cl`, the Potency entry was “inactive”.

For the compound `Cc1cccc(Nc2cc(Cl)nc(SCC(=O)O)n2)c1C`, the Potency entry was “inactive”.

On to `C=CC(=O)NC(C)(C)CS(=O)(=O)O`, for which the Potency entry is “inactive”.

As to `CC(C)(C)NCC(O)c1ccc(O)c(CO)c1` (stereo not given), the Potency result is “inactive”.

As for `CC(=O)CCC(C)C`, the Potency result is “inactive”.

For `CC(=O)/C=C/C1=C(C)CCCC1(C)C`, the Potency result is “inactive”.

As to `CC(=O)c1ccc(S(=O)(=O)NC(=O)NC2CCCCC2)cc1`, the Potency entry was “inactive”.

For `N[C@@H](Cc1c[nH]c2ccc(O)cc12)C(=O)O`, the Potency entry is “inactive”.

Take `NC(=O)NO`: the Potency entry is “inactive”.

As for `CC(=O)Oc1ccccc1C(=O)O`, the Potency result is “inactive”.

Consider `COc1ccc(C(=O)c2ccccc2)c(O)c1`, for which the Potency result was “inactive”.

For the compound `CCCCC/C(C=O)=C\c1ccccc1`, the Potency result is “inactive”.

With `CCc1cc(C(N)=S)ccn1`, the Potency entry was “inactive”.

For `COc1ccccc1O`, the Potency entry is “inactive”.

`C#C[C@]1(O)CC[C@H]2[C@@H]3CCC4=CC(=O)CC[C@@H]4[C@H]3CC[C@@]21CC`: the Potency result is “inactive”.

Consider `Nc1cccc(N)c1`, for which the Potency entry was “inactive”.

On to `O=C(O)CCCCC1CCSS1` (stereo not given), for which the Potency result is “inactive”.

Take `C=C(C)OC(C)=O`: the Potency result is “inactive”.

For `COc1cc2c(c(OC)c1OC)-c1ccc(OC)c(=O)cc1[C@@H](NC(C)=O)CC2`, the Potency entry is “inactive”.

As to `CC(=O)OC/C=C(C)/C=C/C=C(C)/C=C/C1=C(C)CCCC1(C)C`, the Potency entry was “inactive”.

For `Cc1cccc(C)c1O`, the Potency result was “inactive”.

For the compound `O=C(OCc1ccccc1)c1ccccc1`, the Potency result was “inactive”.

For the compound `Cc1c(N(C)CS(=O)(=O)O)c(=O)n(-c2ccccc2)n1C`, the Potency entry is “inactive”.

Regarding `COc1ccccc1NC(=O)CC(C)=O`, the Potency result was “inactive”.

Consider `NC(=O)N/N=C/c1ccc([N+](=O)[O-])o1`, for which the Potency entry is “inactive”.

On to `O=[N+]([O-])c1ccc(O)cc1`, for which the Potency entry was “inactive”.
